# Results reported in PubChem BioAssay.
# For some assays here: Potency and affinity values are given separately. Activity calls are given as the source filed them. Entries that show only a call come without a potency. Unless noted, no cut-off is given here; in the data, nearly all actives have IC50 up to about 0.98 µM.
# System: not listed separately
# Test: inhibition of 3D7 malaria parasite growth – strain 3D7 (AID 2306; call rule not given here)
# Conditions: P. falciparum 3D7 erythrocytic growth, LDH absorbance, 72 h; at 2 µM; stronger effect = higher value
row,Compound,growth inhibition
1,CC(C)NCC(O)COc1ccc(Cc2ccc(OCC(O)CNC(C)C)cc2)cc1 (stereo not given),100% (active)
2,Cc1csc(NC(=O)c2cn(-c3ccccc3)nc2-c2cccs2)n1,95% (active)
3,OC(CNCCCc1ccccc1)c1cc(OCc2ccccc2)cc(OCc2ccccc2)c1 (stereo not given),93% (active)
4,NC1CCN(Cc2ccc(-c3ccc(-c4nc5ccc(F)cc5[nH]4)s3)cc2)C1 (stereo not given),100% (active)
5,N=c1n(CCN2CCCCC2)c2ccccc2n1CC(=O)c1cccc([N+](=O)[O-])c1,94% (active)
6,O=C(NC(=S)NCc1ccncc1)c1ccccc1,94% (active)
7,CC(Cc1ccc(NC(=O)c2ccc(CC(C)NCc3ccc(Cl)c(Cl)c3)cc2)cc1)NCCc1cccc(Cl)c1 (stereo not given),92% (active)
8,Cc1cc(CNC(c2ccccc2)C2CCC2)cc(C)c1O (stereo not given),94% (active)
9,Cc1ccc(CNC(=O)c2cnc(N3CCN(c4ccncc4)CC3)c(Cl)c2)cc1,92% (active)
10,O=C(/C=C/c1ccc(Cl)c(Cl)c1)N1CCC(CN2CCC(Cc3nc4ccccc4[nH]3)CC2)CC1,101% (active)
11,O=C(NCCSCc1c(F)cccc1Cl)c1cnc2c(c1)nc(-c1cnc(-c3ccccc3)[nH]1)n2CCc1cnc[nH]1,93% (active)
12,COc1ccc(-c2cccc(NC(=O)c3ccc(Cl)cc3)c2)cc1CN(C)CCN(C)C,99% (active)
13,CSc1cccc(NC(=O)Nc2ccc(I)c(OCCN(C)C)c2)c1,97% (active)
14,COc1ccc2nccc([C@@H](O)CN3CCC(NC(=O)/C=C/c4cc(F)cc(Br)c4)CC3)c2c1,95% (active)
15,CC(C)C(C(=O)n1ncc2c3c(N)nc(N)nc3ccc21)C(C)C,98% (active)
16,CC(C)N1CCC(N(Cc2ccc(-c3ccc(C(F)(F)F)cc3)cc2)C(=O)Cn2c(SCc3cccc(F)c3F)nc(=O)c3ccccc32)CC1,91% (active)
17,Cc1cc(NN=Cc2ccccc2)c2cc(F)ccc2n1,101% (active)
18,Cc1cc(N[C@@H](Cc2ccccc2)C(=O)NCc2cccs2)nc(Nc2ccccc2)n1,96% (active)
19,CCOc1cc2ncnc(Nc3ccc(OCc4ccccc4Br)c(OC)c3)c2cc1OCC,100% (active)
20,O=C(Nc1cccc(-c2ccc(CN3CCCC3)cc2)c1)c1cccc(F)c1,99% (active)

row,Compound,growth inhibition
1,COCCOc1ccc(Nc2nccc(-c3c(-c4cccc(NC(=O)c5c(F)cccc5F)c4)nn4ccccc34)n2)cc1F,90% (active)
2,CC1(C)N=C(N)N=C(N)N1OCCCOc1cc(Cl)c(Cl)cc1Cl,95% (active)
3,FC(F)(F)c1ccc2nc(-c3ccc(-c4cccc(CN5CCN(CCN6CCOCC6)CC5)c4)cc3)[nH]c2c1,98% (active)
4,Clc1ccc(Nc2nc3nonc3nc2Nc2ccc(Cl)c(Cl)c2)cc1,99% (active)
5,Nc1ccc(-c2ccc3ccnc(N)c3c2)cn1,101% (active)
6,COc1cccc(Nc2nc(C)cc(NC3CCCC3)n2)c1,101% (active)
7,CCOc1ccc(OCC(=O)Nc2nc(-c3ccc(OC)cc3)c(C)s2)cc1,99% (active)
8,O=C(Nc1ccc(Cl)cc1)c1cc(Cl)ccc1NC(=O)C1CCc2ccccc2O1 (stereo not given),98% (active)
9,Cc1cccc(-c2nc(Nc3ccncc3)c3cc(N(C)C)ccc3n2)n1,98% (active)
10,COc1ccc(NS(=O)(=O)c2cc(NC(=O)Cn3ccccc3=O)ccc2N2CCCCC2)cc1,92% (active)
11,COc1ccc2nccc([C@@H](O)CN3CCC(NCCOc4ccccc4[N+](=O)[O-])CC3)c2c1,100% (active)
12,Cc1noc(-c2ccc(O)cc2O)c1-c1ccc2c(c1)OCCCO2,100% (active)
13,N#Cc1cc(C(=O)c2cc(Cl)ccc2O)cn(-c2cc(Cl)cc(Cl)c2)c1=O,93% (active)
14,CC(C)c1ccc(C=CC(=O)N2CCC(CCN3CCC(c4c[nH]c5ccccc45)CC3)CC2)cc1,93% (active)
15,CN1CCC(C(=O)Nc2ccc(-c3ccc(-c4nc5ccccc5[nH]4)cc3)cc2)CC1,101% (active)
16,CC[C@@H]([C@@H](Cc1cc2ccccc2s1)C(=O)N[C@@H](CCCCNC(=O)OCc1ccccc1)C(=O)Nc1ccccn1)N(O)C=O,96% (active)
17,COc1ccc(Br)cc1/C=C/C(=O)Nc1ccc2c(c1)CCCN(C)C2,84% (active)
18,COc1ccc(NC(=O)[C@H](CC(C)C)Nc2cc(C)nc(NCc3cccc(C)c3)n2)cc1,101% (active)
19,N#Cc1cc([N+](=O)[O-])ccc1-n1nc(-c2cccc(Cl)c2)n(CC2CCCO2)c1=S (stereo not given),91% (active)
20,O=C(NCCCCN1CCC(c2cccc3ccccc23)CC1)c1ccc(NC(=O)c2ccc(Cl)cc2)cc1,99% (active)

# Target: Calcium-dependent protein kinase 1 (Plasmodium falciparum (isolate 3D7)) (UniProt P62344)
# Sequence (P62344 whole entry, looked up): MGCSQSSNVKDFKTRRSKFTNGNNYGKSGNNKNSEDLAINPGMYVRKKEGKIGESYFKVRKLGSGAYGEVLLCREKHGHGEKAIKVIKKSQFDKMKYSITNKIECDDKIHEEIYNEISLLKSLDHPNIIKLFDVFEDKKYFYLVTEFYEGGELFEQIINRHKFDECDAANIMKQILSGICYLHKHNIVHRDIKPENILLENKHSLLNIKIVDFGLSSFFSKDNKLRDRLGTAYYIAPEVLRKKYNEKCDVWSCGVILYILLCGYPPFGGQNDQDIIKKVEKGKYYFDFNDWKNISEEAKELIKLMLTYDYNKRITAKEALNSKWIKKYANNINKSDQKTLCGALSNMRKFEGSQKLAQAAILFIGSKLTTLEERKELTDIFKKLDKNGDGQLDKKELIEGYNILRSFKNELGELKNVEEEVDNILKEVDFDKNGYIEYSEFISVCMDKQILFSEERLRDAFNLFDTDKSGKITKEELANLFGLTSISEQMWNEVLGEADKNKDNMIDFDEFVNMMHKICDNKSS
# Test: PfCDPK1 kinase inhibitors, biochemical, TCAMS library (AID 1159585);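 note: inhibitors leave more ATP so luminescence rises with inhibition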
# Conditions: recombinant PfCDPK1, Kinase-Glo ATP depletion luminescence
row,Compound,outcome
1,CC(C)NCC(O)COc1ccc(Cc2ccc(OCC(O)CNC(C)C)cc2)cc1 (stereo not given),inactive
2,Cc1csc(NC(=O)c2cn(-c3ccccc3)nc2-c2cccs2)n1,inactive
3,OC(CNCCCc1ccccc1)c1cc(OCc2ccccc2)cc(OCc2ccccc2)c1 (stereo not given),inactive
4,NC1CCN(Cc2ccc(-c3ccc(-c4nc5ccc(F)cc5[nH]4)s3)cc2)C1 (stereo not given),inactive
5,N=c1n(CCN2CCCCC2)c2ccccc2n1CC(=O)c1cccc([N+](=O)[O-])c1,inactive
6,O=C(NC(=S)NCc1ccncc1)c1ccccc1,inactive
7,CC(Cc1ccc(NC(=O)c2ccc(CC(C)NCc3ccc(Cl)c(Cl)c3)cc2)cc1)NCCc1cccc(Cl)c1 (stereo not given),inactive
8,Cc1cc(CNC(c2ccccc2)C2CCC2)cc(C)c1O (stereo not given),inactive
9,Cc1ccc(CNC(=O)c2cnc(N3CCN(c4ccncc4)CC3)c(Cl)c2)cc1,inactive
10,O=C(/C=C/c1ccc(Cl)c(Cl)c1)N1CCC(CN2CCC(Cc3nc4ccccc4[nH]3)CC2)CC1,inactive
11,O=C(NCCSCc1c(F)cccc1Cl)c1cnc2c(c1)nc(-c1cnc(-c3ccccc3)[nH]1)n2CCc1cnc[nH]1,inactive
12,COc1ccc(-c2cccc(NC(=O)c3ccc(Cl)cc3)c2)cc1CN(C)CCN(C)C,inactive
13,CSc1cccc(NC(=O)Nc2ccc(I)c(OCCN(C)C)c2)c1,inactive
14,COc1ccc2nccc([C@@H](O)CN3CCC(NC(=O)/C=C/c4cc(F)cc(Br)c4)CC3)c2c1,inactive
15,CC(C)C(C(=O)n1ncc2c3c(N)nc(N)nc3ccc21)C(C)C,inactive
16,CC(C)N1CCC(N(Cc2ccc(-c3ccc(C(F)(F)F)cc3)cc2)C(=O)Cn2c(SCc3cccc(F)c3F)nc(=O)c3ccccc32)CC1,inactive
17,Cc1cc(NN=Cc2ccccc2)c2cc(F)ccc2n1,inactive
18,Cc1cc(N[C@@H](Cc2ccccc2)C(=O)NCc2cccs2)nc(Nc2ccccc2)n1,inactive
19,CCOc1cc2ncnc(Nc3ccc(OCc4ccccc4Br)c(OC)c3)c2cc1OCC,inactive
20,O=C(Nc1cccc(-c2ccc(CN3CCCC3)cc2)c1)c1cccc(F)c1,inactive

row,Compound,outcome
1,COCCOc1ccc(Nc2nccc(-c3c(-c4cccc(NC(=O)c5c(F)cccc5F)c4)nn4ccccc34)n2)cc1F,inactive
2,CC1(C)N=C(N)N=C(N)N1OCCCOc1cc(Cl)c(Cl)cc1Cl,inactive
3,FC(F)(F)c1ccc2nc(-c3ccc(-c4cccc(CN5CCN(CCN6CCOCC6)CC5)c4)cc3)[nH]c2c1,inactive
4,Clc1ccc(Nc2nc3nonc3nc2Nc2ccc(Cl)c(Cl)c2)cc1,inactive
5,Nc1ccc(-c2ccc3ccnc(N)c3c2)cn1,inactive
6,COc1cccc(Nc2nc(C)cc(NC3CCCC3)n2)c1,inactive
7,CCOc1ccc(OCC(=O)Nc2nc(-c3ccc(OC)cc3)c(C)s2)cc1,inactive
8,O=C(Nc1ccc(Cl)cc1)c1cc(Cl)ccc1NC(=O)C1CCc2ccccc2O1 (stereo not given),inactive
9,Cc1cccc(-c2nc(Nc3ccncc3)c3cc(N(C)C)ccc3n2)n1,inactive
10,COc1ccc(NS(=O)(=O)c2cc(NC(=O)Cn3ccccc3=O)ccc2N2CCCCC2)cc1,inactive
11,COc1ccc2nccc([C@@H](O)CN3CCC(NCCOc4ccccc4[N+](=O)[O-])CC3)c2c1,inactive
12,Cc1noc(-c2ccc(O)cc2O)c1-c1ccc2c(c1)OCCCO2,inactive
13,N#Cc1cc(C(=O)c2cc(Cl)ccc2O)cn(-c2cc(Cl)cc(Cl)c2)c1=O,inactive
14,CC(C)c1ccc(C=CC(=O)N2CCC(CCN3CCC(c4c[nH]c5ccccc45)CC3)CC2)cc1,inactive
15,CN1CCC(C(=O)Nc2ccc(-c3ccc(-c4nc5ccccc5[nH]4)cc3)cc2)CC1,inactive
16,CC[C@@H]([C@@H](Cc1cc2ccccc2s1)C(=O)N[C@@H](CCCCNC(=O)OCc1ccccc1)C(=O)Nc1ccccn1)N(O)C=O,inactive
17,COc1ccc(Br)cc1/C=C/C(=O)Nc1ccc2c(c1)CCCN(C)C2,inactive
18,COc1ccc(NC(=O)[C@H](CC(C)C)Nc2cc(C)nc(NCc3cccc(C)c3)n2)cc1,inactive
19,N#Cc1cc([N+](=O)[O-])ccc1-n1nc(-c2cccc(Cl)c2)n(CC2CCCO2)c1=S (stereo not given),inactive
20,O=C(NCCCCN1CCC(c2cccc3ccccc23)CC1)c1ccc(NC(=O)c2ccc(Cl)cc2)cc1,inactive
